Holding throughout (experiment): DAPPL (digital affinity profiling via proximity ligation, sequencing); 10 mM Tris-HCl pH 7.5, 50 mM NaCl, 1 mM DTT, 4% glycerol, room temperature, 30 min; GST-TFs on glutathione beads, 16-mer random dsDNA library, 0.1% formaldehyde crosslink after washing; high values mean tight binding
What all share (conditions): protein: recombinant; tags: N-terminal GST; dsDNA, one strand shown

In one assay the target is T1, FLI1 (Homo sapiens, UniProt Q01543 1-452).
T1 sequence: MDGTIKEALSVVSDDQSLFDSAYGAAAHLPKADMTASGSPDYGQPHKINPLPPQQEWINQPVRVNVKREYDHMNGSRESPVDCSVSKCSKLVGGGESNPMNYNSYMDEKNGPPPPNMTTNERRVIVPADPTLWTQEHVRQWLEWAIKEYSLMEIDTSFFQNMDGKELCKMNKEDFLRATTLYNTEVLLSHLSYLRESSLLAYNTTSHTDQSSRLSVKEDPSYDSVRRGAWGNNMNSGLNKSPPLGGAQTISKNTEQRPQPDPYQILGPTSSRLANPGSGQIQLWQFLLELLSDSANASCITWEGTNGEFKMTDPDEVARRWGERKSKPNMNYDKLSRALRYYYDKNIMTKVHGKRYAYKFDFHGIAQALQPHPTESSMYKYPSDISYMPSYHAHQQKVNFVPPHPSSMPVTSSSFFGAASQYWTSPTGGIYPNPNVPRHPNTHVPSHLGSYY
Summed up: (§1)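 After expression in yeast as GST fusions, human transcription factors were bound to glutathione beads, DNA-barcoded and mixed with a tag-only sample. The pools were incubated with 200 nmole of a 16-mer random double-stranded DNA library in Tris/NaCl/DTT/glycerol buffer (30 min, room temperature), washed and crosslinked with 0.1% formaldehyde. Proximity ligation with BsaI/T4 ligase ran for 1 h at 37 °C, before PCR amplification and sequencing on an Illumina NextSeq500. Binding signal is a hexamer's read frequency for a factor divided by its frequency for the tag-only sample.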

A further assay deals with T2, ELK1 (Homo sapiens, UniProt P19419 1-428).
T2 sequence: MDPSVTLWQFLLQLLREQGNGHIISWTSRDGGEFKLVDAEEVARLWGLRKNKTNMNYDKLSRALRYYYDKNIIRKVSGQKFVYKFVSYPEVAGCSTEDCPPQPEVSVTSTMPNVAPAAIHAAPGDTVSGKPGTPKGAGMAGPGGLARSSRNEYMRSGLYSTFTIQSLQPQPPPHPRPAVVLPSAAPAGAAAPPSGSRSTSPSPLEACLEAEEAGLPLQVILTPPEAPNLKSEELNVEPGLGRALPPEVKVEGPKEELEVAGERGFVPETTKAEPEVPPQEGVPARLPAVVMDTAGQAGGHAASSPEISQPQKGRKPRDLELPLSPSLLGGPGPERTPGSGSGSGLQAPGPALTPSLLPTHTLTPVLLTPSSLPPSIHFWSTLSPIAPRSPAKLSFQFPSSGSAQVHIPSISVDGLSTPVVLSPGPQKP
Summed up:
as §1

The target of the next assay is T3, GABPA (Homo sapiens, UniProt Q06546 1-454).
T3 sequence: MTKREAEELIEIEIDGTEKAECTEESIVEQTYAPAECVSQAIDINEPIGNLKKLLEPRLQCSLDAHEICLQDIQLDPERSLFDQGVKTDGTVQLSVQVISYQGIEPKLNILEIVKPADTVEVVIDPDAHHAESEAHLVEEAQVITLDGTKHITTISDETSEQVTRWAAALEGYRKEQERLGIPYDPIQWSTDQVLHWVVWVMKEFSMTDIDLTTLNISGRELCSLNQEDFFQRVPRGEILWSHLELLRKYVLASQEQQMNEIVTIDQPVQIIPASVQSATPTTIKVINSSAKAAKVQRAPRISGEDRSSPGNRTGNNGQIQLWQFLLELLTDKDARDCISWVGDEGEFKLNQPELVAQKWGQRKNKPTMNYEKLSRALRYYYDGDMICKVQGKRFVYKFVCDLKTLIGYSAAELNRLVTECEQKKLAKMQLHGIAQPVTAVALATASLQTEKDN
Summed up: as §1

Another assay deals with T4, ERG (Homo sapiens, UniProt P11308 1-479).
T4 sequence: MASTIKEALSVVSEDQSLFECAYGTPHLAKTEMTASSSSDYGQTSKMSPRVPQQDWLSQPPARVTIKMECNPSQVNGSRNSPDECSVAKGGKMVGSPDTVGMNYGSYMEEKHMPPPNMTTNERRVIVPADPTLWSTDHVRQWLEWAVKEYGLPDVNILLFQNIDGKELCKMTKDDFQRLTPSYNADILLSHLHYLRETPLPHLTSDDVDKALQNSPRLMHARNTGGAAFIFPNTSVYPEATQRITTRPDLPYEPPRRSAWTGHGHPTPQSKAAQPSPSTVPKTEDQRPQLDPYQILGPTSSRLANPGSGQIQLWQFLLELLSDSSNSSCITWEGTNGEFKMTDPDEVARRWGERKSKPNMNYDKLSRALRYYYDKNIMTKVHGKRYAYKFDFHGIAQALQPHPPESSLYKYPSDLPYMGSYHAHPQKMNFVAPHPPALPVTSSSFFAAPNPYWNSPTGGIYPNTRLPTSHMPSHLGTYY
A digest of the protocol: as §1

The next assay has as its target ELF1 (Homo sapiens, UniProt P32519 1-619). A digest of the protocol: as §1
Another assay addresses T5, EHF (Homo sapiens, UniProt Q9NZC4 1-300).
T5 sequence: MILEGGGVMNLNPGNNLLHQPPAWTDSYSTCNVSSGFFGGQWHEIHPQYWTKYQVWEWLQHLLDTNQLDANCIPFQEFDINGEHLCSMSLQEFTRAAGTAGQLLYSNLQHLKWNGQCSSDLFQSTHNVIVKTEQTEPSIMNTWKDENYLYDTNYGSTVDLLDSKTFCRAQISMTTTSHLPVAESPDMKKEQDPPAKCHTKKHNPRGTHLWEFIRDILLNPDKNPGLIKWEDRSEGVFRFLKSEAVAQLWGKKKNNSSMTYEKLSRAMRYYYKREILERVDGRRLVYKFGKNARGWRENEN
Summed up: as §1

A further assay deals with SPI1 (Homo sapiens, UniProt P17947 1-270). A digest of the protocol: as §1
The next assay deals with SPIB (Homo sapiens, UniProt Q01892 1-262). A digest of the protocol:
as §1

The target in a further assay is T6, ELK3 (Homo sapiens, UniProt P41970 1-407).
T6 sequence: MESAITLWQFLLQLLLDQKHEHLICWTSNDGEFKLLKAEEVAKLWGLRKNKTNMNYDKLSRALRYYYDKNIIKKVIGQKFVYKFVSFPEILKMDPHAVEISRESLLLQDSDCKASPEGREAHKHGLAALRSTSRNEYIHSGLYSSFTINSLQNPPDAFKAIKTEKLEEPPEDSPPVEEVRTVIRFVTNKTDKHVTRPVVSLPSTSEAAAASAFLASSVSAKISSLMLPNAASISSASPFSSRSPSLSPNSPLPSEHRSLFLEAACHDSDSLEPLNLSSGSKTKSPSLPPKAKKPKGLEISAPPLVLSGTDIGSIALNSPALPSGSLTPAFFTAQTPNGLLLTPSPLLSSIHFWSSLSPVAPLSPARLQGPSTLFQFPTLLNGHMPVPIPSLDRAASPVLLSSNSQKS
A digest of the protocol: as §1

Chain of ELF1 (P32519 whole entry): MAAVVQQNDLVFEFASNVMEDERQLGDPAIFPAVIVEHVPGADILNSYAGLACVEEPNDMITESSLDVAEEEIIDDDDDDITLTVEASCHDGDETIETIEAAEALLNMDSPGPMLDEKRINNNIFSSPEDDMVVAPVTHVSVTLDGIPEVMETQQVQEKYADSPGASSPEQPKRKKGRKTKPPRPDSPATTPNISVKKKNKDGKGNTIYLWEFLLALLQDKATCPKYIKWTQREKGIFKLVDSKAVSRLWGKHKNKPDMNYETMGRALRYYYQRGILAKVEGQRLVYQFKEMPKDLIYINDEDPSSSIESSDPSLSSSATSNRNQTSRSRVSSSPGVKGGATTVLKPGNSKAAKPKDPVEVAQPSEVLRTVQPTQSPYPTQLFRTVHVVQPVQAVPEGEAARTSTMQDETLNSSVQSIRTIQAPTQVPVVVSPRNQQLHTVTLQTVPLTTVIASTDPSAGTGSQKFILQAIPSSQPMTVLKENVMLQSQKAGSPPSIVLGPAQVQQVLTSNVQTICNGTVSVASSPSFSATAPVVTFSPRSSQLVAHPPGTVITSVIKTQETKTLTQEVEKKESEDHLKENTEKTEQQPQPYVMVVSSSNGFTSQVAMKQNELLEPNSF
Chain of SPIB (Q01892 whole entry): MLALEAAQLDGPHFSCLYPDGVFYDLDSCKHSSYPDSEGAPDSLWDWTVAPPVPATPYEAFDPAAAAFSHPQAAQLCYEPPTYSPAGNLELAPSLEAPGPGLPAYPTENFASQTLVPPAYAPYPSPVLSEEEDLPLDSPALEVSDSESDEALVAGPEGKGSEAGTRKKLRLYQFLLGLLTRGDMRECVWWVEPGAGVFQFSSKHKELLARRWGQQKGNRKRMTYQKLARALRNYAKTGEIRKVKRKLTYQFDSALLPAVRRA

Turning to CAACTT, the binding signal with FLI1 is 1.62 fold enrichment (6-mer frequency, TF over GST control); with ELK1, 1.62 fold enrichment (6-mer frequency, TF over GST control); with GABPA it was 1.53 fold enrichment (6-mer frequency, TF over GST control); with ERG, 1.68 fold enrichment (6-mer frequency, TF over GST control); with ELF1 it was 1.55 fold enrichment (6-mer frequency, TF over GST control); with EHF it was 1.54 fold enrichment (6-mer frequency, TF over GST control). For the same sequence, the binding signal is 1.69 fold enrichment (6-mer frequency, TF over GST control) with SPI1; 1.68 fold enrichment (6-mer frequency, TF over GST control) in the assay with SPIB; 1.59 fold enrichment (6-mer frequency, TF over GST control) with ELK3.

Take ATTCGA: the binding signal was 1.3 fold enrichment (6-mer frequency, TF over GST control) with FLI1; 1.22 fold enrichment (6-mer frequency, TF over GST control) with ELK1; 1.37 fold enrichment (6-mer frequency, TF over GST control) with GABPA; 1.33 fold enrichment (6-mer frequency, TF over GST control) with ERG; 1.41 fold enrichment (6-mer frequency, TF over GST control) in the assay with ELF1; 1.29 fold enrichment (6-mer frequency, TF over GST control) with EHF. Further, the binding signal in the assay with SPI1 is 1.32 fold enrichment (6-mer frequency, TF over GST control); with SPIB it was 1.38 fold enrichment (6-mer frequency, TF over GST control); with ELK3, 1.25 fold enrichment (6-mer frequency, TF over GST control).

Consider CCCCTC, for which the binding signal was 1.48 fold enrichment (6-mer frequency, TF over GST control) in the assay with FLI1; 1.29 fold enrichment (6-mer frequency, TF over GST control) in the assay with ELK1; 1.45 fold enrichment (6-mer frequency, TF over GST control) in the assay with GABPA; 1.28 fold enrichment (6-mer frequency, TF over GST control) in the assay with ERG; 1.43 fold enrichment (6-mer frequency, TF over GST control) with ELF1; 1.31 fold enrichment (6-mer frequency, TF over GST control) with EHF. Further, the binding signal in the assay with SPI1 is 1.39 fold enrichment (6-mer frequency, TF over GST control); with SPIB, 1.55 fold enrichment (6-mer frequency, TF over GST control); in the assay with ELK3 it was 1.37 fold enrichment (6-mer frequency, TF over GST control).

Turning to AATCCT, the binding signal in the assay with FLI1 was 1.46 fold enrichment (6-mer frequency, TF over GST control); with ELK1, 1.31 fold enrichment (6-mer frequency, TF over GST control); in the assay with GABPA it was 1.34 fold enrichment (6-mer frequency, TF over GST control); with ERG it was 1.41 fold enrichment (6-mer frequency, TF over GST control); in the assay with ELF1, 1.36 fold enrichment (6-mer frequency, TF over GST control); with EHF it was 1.33 fold enrichment (6-mer frequency, TF over GST control). Also, the binding signal with SPI1 was 1.37 fold enrichment (6-mer frequency, TF over GST control); with SPIB it was 1.38 fold enrichment (6-mer frequency, TF over GST control); with ELK3, 1.46 fold enrichment (6-mer frequency, TF over GST control).

Take GATGCT: the binding signal was 1.18 fold enrichment (6-mer frequency, TF over GST control) with FLI1; 1.11 fold enrichment (6-mer frequency, TF over GST control) with ELK1; 1.14 fold enrichment (6-mer frequency, TF over GST control) with GABPA; 1.12 fold enrichment (6-mer frequency, TF over GST control) with ERG; 1.12 fold enrichment (6-mer frequency, TF over GST control) with ELF1; 1.25 fold enrichment (6-mer frequency, TF over GST control) with EHF. Further, the binding signal was 1.23 fold enrichment (6-mer frequency, TF over GST control) in the assay with SPI1; 1.22 fold enrichment (6-mer frequency, TF over GST control) in the assay with SPIB; 1.2 fold enrichment (6-mer frequency, TF over GST control) in the assay with ELK3.

For the sequence ATTCCT, the binding signal with FLI1 is 1.46 fold enrichment (6-mer frequency, TF over GST control); with ELK1, 1.37 fold enrichment (6-mer frequency, TF over GST control); with GABPA, 1.28 fold enrichment (6-mer frequency, TF over GST control); with ERG, 1.27 fold enrichment (6-mer frequency, TF over GST control); in the assay with ELF1 it was 1.42 fold enrichment (6-mer frequency, TF over GST control); with EHF, 1.34 fold enrichment (6-mer frequency, TF over GST control). Also, the binding signal was 1.46 fold enrichment (6-mer frequency, TF over GST control) with SPI1; 1.43 fold enrichment (6-mer frequency, TF over GST control) with SPIB; 1.3 fold enrichment (6-mer frequency, TF over GST control) in the assay with ELK3.

In the case of ATTATA, the binding signal with FLI1 is 1.24 fold enrichment (6-mer frequency, TF over GST control); with ELK1 it was 1.32 fold enrichment (6-mer frequency, TF over GST control); with GABPA it was 1.21 fold enrichment (6-mer frequency, TF over GST control); in the assay with ERG it was 1.25 fold enrichment (6-mer frequency, TF over GST control); with ELF1 it was 1.31 fold enrichment (6-mer frequency, TF over GST control); with EHF, 1.29 fold enrichment (6-mer frequency, TF over GST control). Further, the binding signal with SPI1 is 1.2 fold enrichment (6-mer frequency, TF over GST control); with SPIB, 1.37 fold enrichment (6-mer frequency, TF over GST control); with ELK3 it was 1.28 fold enrichment (6-mer frequency, TF over GST control).

These data come from PMC7862700, “An all-to-all approach to the identification of sequence-specific readers for epigenetic DNA modifications on cytosine”.
